Experimental data published in PubChem BioAssay (NCATS).
Inconclusive results are not listed. The source made the active and inactive calls. Unless noted, the call rests on the fitted dose curve; in most records, active means well fitted curve in the direction sought with a large enough effect; inconclusive means small, poorly fitted or top-dose-only effect, or another doubt; inactive means no such curve, though single readings can be large; an effect the other way counts as inactive or inconclusive.

How the values were obtained:
[1] = Cell Viability - BJ (AID 421; calls by dose curve;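 further: potency means the concentration at half of the fitted maximal effect; cells exposed to compound for 40 hours at 37 °C before readout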); settings: BJ fibroblast viability, qHTS
Summary of the method: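 Cytotoxicity as drop in intracellular ATP (CellTiter-Glo, 20 min RT) after 40 hr compound exposure of BJ fibroblasts at 37 °C. Titrations scaled between DMSO and 100 uM tamoxifen, Hill-fitted for AC50.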

[2] = Cell Viability - Jurkat (AID 426;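 active means dose-dependent loss of cell ATP signal giving a full or clear fitted curve, ranked by lower potency value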; further: potency means the concentration at half of the fitted maximal effect); settings: qHTS
Summary of the method: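 Jurkat (Clone E6-1) cells, 5000/well in complete medium, exposed to compounds for 40 hr at 37C; intracellular ATP measured by CellTiter-Glo luminescence after 20 min at room temperature. AC50 from Hill fits.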

[3] = Cell Viability - Hek293 (AID 427;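 active means compounds whose dose-response curve shows a full or clear partial loss of cell viability, called from curve shape rather than a numeric limit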;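 further: potency means the concentration at half of the fitted maximal effect; cells exposed to compound for 40 hours at 37 °C before reading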); settings: qHTS
Summary of the method: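 Luminescent ATP content (CellTiter-Glo, 20 min at room temperature) was measured after a 40 hr, 37 °C compound exposure of HEK293 cells. AC50 values came from Hill-equation fits of qHTS concentration-response data normalized to DMSO and 100 uM tamoxifen.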

[4] = Cell Viability - HepG2 (AID 433; calls by dose curve;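 further: potency means the concentration at half of the fitted maximal effect; potency for ATP loss meaning cytotoxicity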); settings: qHTS
Summary of the method: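 HepG2 hepatocellular carcinoma cells (1500/well) were treated with compounds for 40 h at 37 °C in complete medium; intracellular ATP was read by CellTiter-Glo luminescence. Data were normalized to DMSO and 100 uM tamoxifen, and AC50 came from Hill fits.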

[5] = Cell Viability - MRC5 (AID 434; calls by dose curve;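 further: potency means the concentration at half of the fitted maximal effect; potency reflects cytotoxicity seen as loss of intracellular ATP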); settings: MRC5 lung fibroblast viability, qHTS
Summary of the method: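 MRC5 normal human lung fibroblasts, 1500 cells/well, exposed to compound for 40 hr at 37 C. Cellular ATP was read by CellTiter-Glo luminescence; data normalized to DMSO and 100 uM tamoxifen, with AC50 from Hill fits.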

[6] = Cell Viability - SK-N-SH (AID 435; calls by dose curve;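 further: potency means the concentration at half of the fitted maximal effect; compound exposure lasted 40 h at 37 °C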); settings: SK-N-SH neuroblastoma cell viability qHTS
Summary of the method: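 SK-N-SH human neuroblastoma cells (1500/well) were exposed to compounds in complete medium for 40 h at 37 °C, and intracellular ATP was then measured by CellTiter-Glo luminescence. AC50 was taken from Hill fits, normalized to DMSO and 100 uM tamoxifen.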

[7] = Cell Viability - N2a (AID 540);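 further: plate controls were DMSO alone for no effect and tamoxifen control for full effect; nearly all actives have a fitted effect of over 45% in size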
Summary of the method: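 Mouse neuroblastoma N2a cells, 1500/well, exposed to compounds 40 h at 37 °C in complete medium. Viability measured as cellular ATP by CellTiter-Glo luminescence; AC50 from Hill fits of concentration-response.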

[8] = Cell Viability - SH-SY5Y (AID 544); settings: SH-SY5Y neuroblastoma cell viability; at 92.2 µM (top of the series);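 further: 0% = DMSO alone and -100% = 100 µM tamoxifen; nearly all actives have a fitted effect of over 55% in size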
Summary of the method: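 SH-SY5Y human neuroblastoma cells (1500/well) incubated 5 h, then compound-treated 40 h at 37 °C in complete medium. Viability read as intracellular ATP by CellTiter-Glo luminescence after 20 min; AC50 from Hill-equation fits of qHTS concentration-response.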

[9] = Cell Viability - Renal Proximal Tubule (AID 545);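 further: 0% = DMSO only and -100% = 100 µM tamoxifen; nearly all actives have a fitted effect of over 40% in size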
Summary of the method: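 Primary rat renal proximal tubule cells (1000/well) were treated with compounds for 40 hr at 37 °C in complete medium. Intracellular ATP was measured by CellTiter-Glo luminescence, and AC50 values came from Hill-equation fits of concentration-response data.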

[10] = Cell Viability - Mesenchymal (AID 546);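 further: cells exposed to compound for 40 hours before reading; 0% = DMSO only and -100% = 100 µM tamoxifen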
Summary of the method: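 Human kidney mesenchymal cells from normal renal glomeruli, 1000 cells/well, rested 5 hr at 37 °C, then treated 40 hr at 37 °C in complete medium. Cellular ATP read by CellTiter-Glo luminescence; AC50 from Hill-equation fits.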

[11] = Cellular Toxicity (caspase-3) HepG2 (AID 654);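 further: cells exposed to compound for 16 hours before reading; 0% = DMSO alone and 100% = caspase signal from 100 µM tamoxifen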
Summary of the method: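 HepG2 cells (1500/well) were treated 16 h at 37 °C in complete medium, then caspase 3/7 activity was read by Caspase-Glo luminescence. Data were normalized to DMSO and 100 uM tamoxifen; AC50 came from Hill-equation fits of qHTS concentration-response.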

[12] = Cellular Toxicity (caspase-3) Jurkat (AID 655);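 further: cells exposed to compound for 16 h at 37 °C before reading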
Summary of the method: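 Jurkat cells (5000/well) in complete medium were treated with compounds for 16 hr at 37 °C, then Caspase-Glo 3/7 luminescence was read after 20 min at room temperature. Data normalized to DMSO (basal) and 100 uM tamoxifen (100%); AC50 from Hill fit.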

[13] = Cellular Toxicity (caspase-3) HUV-EC-C (AID 656);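 further: 0% = DMSO basal and 100% = 100 µM tamoxifen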
Summary of the method: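 HUV-EC-C endothelial cells, 1000/well, were pre-incubated 5 hr at 37°C, then exposed to compounds for 16 hr at 37°C. Caspase-Glo 3/7 luminescence was read after 20 min at room temperature. AC50 came from Hill fits, normalized to DMSO and 100 uM tamoxifen.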

[14] = Cellular Toxicity (caspase-3) SHSY5Y (AID 657)
Summary of the method: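 SH-SY5Y human neuroblastoma cells (1500/well) were treated with compounds for 16 h at 37 °C, then Caspase-Glo 3/7 luminescence was read after 1 h at room temperature. Data normalized to DMSO and 10 uM staurosporine; AC50 from Hill fits.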

[15] = Cellular Toxicity (caspase-3) BJ (AID 658);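 further: 0% = DMSO basal and 100% = 10 µM staurosporine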
Summary of the method: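 BJ human foreskin fibroblasts, 1000 cells/well, treated 16 hours at 37 °C in complete medium; caspase 3/7 activity by Caspase-Glo luminescence after 1 hr at room temperature. Normalized to DMSO and 10 uM staurosporine; AC50 from Hill fits.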

[16] = Cellular Toxicity (caspase-3) MRC-5 (AID 659);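 further: 0% = DMSO basal and 100% = 10 µM staurosporine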
Summary of the method: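 MRC-5 human normal lung fibroblasts, 1500 cells/well, treated 16 h at 37 °C in complete medium. Caspase 3/7 measured by Caspase-Glo luminescence after 1 h at room temperature. Normalized to DMSO and 10 uM staurosporine; AC50 from Hill fit.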

[17] = Cellular Toxicity (caspase-3) Mesangial (AID 660)
Summary of the method: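 Human renal glomerular mesangial cells, 1000/well, 5 h at 37 C before 16 h compound treatment. Caspase-Glo 3/7 luminescence after 20 min; normalized to DMSO and 100 uM tamoxifen, AC50 from Hill fit.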

[18] = Cellular Toxicity (caspase-3) SK-N-SH (AID 661);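 further: 0% = DMSO basal and 100% = 10 µM staurosporine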
Summary of the method: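 Human SK-N-SH neuroblastoma cells, 1500/well, were exposed to compounds for 16 hours at 37 °C. Caspase-Glo 3/7 luminescence was normalized to DMSO (basal) and 10 uM staurosporine (100%), and AC50 came from a Hill fit.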

[19] = Cellular Toxicity (caspase-3) H-4-II-E (AID 663);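 further: cells exposed to compound for 16 hr before readout; 0% = DMSO basal and 100% = 100 µM tamoxifen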
Summary of the method: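 Rat hepatoma H-4-II-E cells (1500/well) plated 5 hr, then exposed to compound titrations for 16 hr at 37 °C. Caspase-Glo 3/7 luminescence read after 20 min at RT; data normalized to DMSO and 100 uM tamoxifen, AC50 from Hill fits.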

[20] = Cellular Toxicity (caspase-3) Hek293 (AID 664);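 further: cells exposed to compound for 16 h at 37 °C before readout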
Summary of the method: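 HEK293 cells in complete medium treated 16 h at 37 °C, then Caspase-Glo 3/7 luminescence read after 20 min at room temperature. Normalized to DMSO and 100 uM tamoxifen; AC50 from Hill fit of concentration-response.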

[21] = Cellular Toxicity (caspase-3) N2a (AID 665);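 further: compound exposure lasted 16 h at 37 °C before readout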
Summary of the method: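 Mouse N2a neuroblastoma cells, 1500 per well, treated 16 h at 37 °C in complete medium; caspase-3/7 activity by Caspase-Glo luminescence after 1 h. Normalized to DMSO and 10 uM staurosporine; AC50 from Hill fits.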

[22] = Cellular Toxicity (caspase-3) NIH 3T3 (AID 666);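 further: caspase signal read after 16 h compound exposure; 0% = DMSO basal and 100% = 100 µM tamoxifen stimulation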
Summary of the method: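 Mouse NIH 3T3 fibroblasts (1000/well) treated 16 h at 37 C; caspase-3/7 activity measured by Caspase-Glo 3/7 luminescence after 20 min. Normalized to DMSO and 100 uM tamoxifen; AC50 from Hill fits.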

[23] = Cellular Toxicity (caspase-3) Renal Proximal Tubule (AID 667);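 further: cells exposed to compound for 16 hours at 37 °C before detection; 0% = DMSO basal and 100% = 10 µM staurosporine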
Summary of the method: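 Primary rat proximal tubule cells, 1000/well, 5 h plating at 37 °C, then compound 16 h at 37 °C. Caspase-Glo 3/7 reagent, 1 h RT, luminescence. Normalized to DMSO (basal) and 10 uM staurosporine (100%); Hill-fit AC50.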

[24] = MultiTox-Fluor Cytotoxicity Assay - LYMP1-001 - Dead Cells (AID 946)
Summary of the method: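 Cytotoxicity as increased dead-cell protease fluorescence (bis-AAF-R110, 485/520 nm), read 60 min after MultiTox-Fluor reagent. Human lymphoblastoid line exposed 16 h; Hill-fitted AC50, with DMSO as 0% and 15 uM tetraoctylammonium bromide as 100%.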

[25] = MultiTox-Fluor Cytotoxicity Assay - LYMP1-001 - Live Cells (AID 947);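 further: 0% = DMSO only and full inhibition = tetraoctylammonium bromide control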
[26] = Cell Viability - LYMP1-002 - Assay at 16 hr (AID 948);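 further: 0% = DMSO alone and full effect = 92 µM tetraoctylammonium bromide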
Summary of the method: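 Human lymphoblastoid cells (LYMP1-002), 2500/well, were preincubated 5 hr at 37 C, then exposed to compounds for 16 hr at 37 C in complete medium. Cellular ATP was read by CellTiter-Glo luminescence after 30 min at room temperature; AC50 from Hill fits.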

[27] = MultiTox-Fluor Cytotoxicity Assay - LYMP1-002 - Live Cells (AID 955); further: on the % scale 0 is the no-effect control and ±100 the full control effect
Summary of the method: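 Human lymphoblastoid LYMP1-002 cells, 2500/well, treated 16 h at 37 C in complete medium. Live-cell protease activity via GF-AFC fluorescence (Ex/Em 405/510) after 60 min reagent incubation; AC50 from Hill fits.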

[28] = MultiTox-Fluor Cytotoxicity Assay - LYMP1-002 - Dead Cells (AID 960); further: nearly all actives have a fitted effect of over 60% in size
Summary of the method: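 Human lymphoblastoid LYMP1-002 cells, 2500/well, treated 16 h at 37 C; dead-cell protease cleavage of bis-AAF-R110 read by fluorescence (485/520); normalized to DMSO and 15 uM tetraoctylammonium bromide; AC50 from Hill fit.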

[29] = MultiTox-Fluor Cytotoxicity Assay - LYMP1-003 - Dead Cells (AID 961); further: nearly all actives have a fitted effect of over 70% in size
Summary of the method: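 Dead-cell protease release, detected as bis-AAF-R110 fluorescence at 485/520 nm, was measured in LYMP1-003 cells after 16 h compound treatment at 37 C. AC50 values came from Hill-modeled qHTS curves normalized to DMSO (0%) and 15 uM tetraoctylammonium bromide (100%).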

[30] = MultiTox-Fluor Cytotoxicity Assay - LYMP1-003 - Live Cells (AID 962);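 further: 0% = DMSO only and full loss = 92 µM tetraoctylammonium bromide; cytotoxic hits lower the live-cell protease signal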
Summary of the method: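 LYMP1-003 lymphoblastoid cells, 2500/well in complete medium, treated 16 h at 37 C; live-cell protease cleavage of GF-AFC read by fluorescence (Ex/Em 405/510) after 60 min reagent; AC50 from Hill fits of concentration-response.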

[31] = Cell Viability - LYMP1-003 - Assay at 24 hr (AID 963);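 further: plate controls were DMSO only for no effect and tetraoctylammonium bromide positive control for full effect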
Summary of the method: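 Human lymphoblastoid LYMP1-003 cells, 2500/well, treated 24 h at 37 C in complete medium. Viability read as intracellular ATP by CellTiter-Glo luminescence after 30 min at room temperature; AC50 from Hill-equation fits of qHTS concentration-response.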

[32] = Cell Viability - LYMP2-003 (AID 965);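 further: cells exposed to compounds for 24 h before reading; 0% = DMSO only and full effect = 92 µM tetraoctylammonium bromide; nearly all actives have a fitted effect of over 50% in size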
Summary of the method: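 Human lymphoblastoid cells (2500/well) were pre-incubated 5 hr at 37 C, then exposed to compounds over a concentration range for 24 hr at 37 C. Intracellular ATP was read by CellTiter-Glo luminescence; AC50 came from Hill-equation fits.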

[33] = Cell Viability - LYMP2-004 (AID 966);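 further: plate controls were DMSO only for no effect and tetraoctylammonium bromide control for full effect; nearly all actives have a fitted effect of over 65% in size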
Summary of the method: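 Lymphoblastoid LYMP2-004 cells, 2500 per well, were preincubated for 5 hr and then treated with compound for 24 h at 37 C in complete medium. Viability was read as cellular ATP by CellTiter-Glo luminescence, and AC50 values were taken from Hill fits to concentration-response data.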

[34] = Cell Viability - LYMP2-005 (AID 967);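 further: plate controls were DMSO only for no effect and 92 µM tetraoctylammonium bromide control for full effect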
Summary of the method: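 CellTiter-Glo luminescence (cellular ATP) read-out; LYMP2-005 lymphoblastoid cells, 2500/well, 5 h pre-incubation, then 24 h compound exposure at 37 C in complete medium. Tetraoctylammonium bromide positive control; AC50 by standard Hill fit.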

[35] = Cell Viability - LYMP2-009 (AID 968);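 further: 0% = DMSO alone and the full-kill end = tetraoctylammonium bromide at 92 µM; nearly all actives have a fitted effect of over 55% in size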
[36] = Cell Viability - LYMP2-011 (AID 969);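 further: 0% = DMSO only and full inhibition = 92 µM tetraoctylammonium bromide; nearly all actives have a fitted effect of over 60% in size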
Summary of the method: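 2500 cells/well in complete medium, compound-treated 24 h at 37 C. Viability read as intracellular ATP by CellTiter-Glo luminescence after 30 min at room temperature. AC50 from Hill fits of qHTS concentration-response data.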

[37] = Cell Viability - LYMP2-013 (AID 970);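 further: 0% = DMSO only and full inhibition = tetraoctylammonium bromide control; nearly all actives have a fitted effect of over 55% in size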
Summary of the method: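 Human lymphoblastoid LYMP2-013 cells, 2500/well, treated 24 h at 37 C in complete medium; viability as intracellular ATP by CellTiter-Glo luminescence after 30 min. AC50 from Hill fits of qHTS concentration-response.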

[38] = Cell Viability - LYMP2-015 (AID 971);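 further: 0% = DMSO only and full effect = 92 µM tetraoctylammonium bromide; nearly all actives have a fitted effect of over 55% in size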
Summary of the method: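 LYMP2-015 human lymphoblastoid cells (2500/well) in complete medium, compound-treated 24 h at 37 C; viability read as cellular ATP by CellTiter-Glo luminescence after 30 min at room temperature. AC50 from Hill-equation fits of qHTS concentration-response data.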

[39] = Cell Viability - LYMP2-017 (AID 972)
Summary of the method: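 LYMP2-017 human lymphoblastoid cells (2500/well) settled 5 hr at 37 C, then exposed to compound 24 hr at 37 C in complete medium. Viability taken as intracellular ATP by CellTiter-Glo luminescence after 30 min at RT; AC50 from Hill fits.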

[40] = Cell Viability - LYMP2-019 (AID 973)
Summary of the method: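 Human lymphoblastoid LYMP2-019 cells (2500/well) preincubated 5 h at 37 C, then treated 24 h at 37 C in complete medium. Viability by CellTiter-Glo ATP luminescence after 30 min at room temperature; AC50 from Hill fits.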

[41] = Cell Viability - LYMP2-021 (AID 974)
Summary of the method: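 Human lymphoblastoid LYMP2-021 cells, 2500/well in complete medium, treated 24 hours at 37 C. Intracellular ATP by CellTiter-Glo luminescence (30 min, RT); AC50 from Hill fits of concentration-response.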

CO[C@H]1/C=C/O[C@@]2(C)Oc3c(C)c(O)c4c(O)c(c(/C=N/N5CCN(C)CC5)c(O)c4c3C2=O)NC(=O)/C(C)=C\C=C\[C@H](C)[C@H](O)[C@@H](C)[C@@H](O)[C@@H](C)[C@H](OC(C)=O)[C@@H]1C
active: viability change, negative = cytotoxic [8] -92.1%
inactive: Potency [1] > 92 µM | Potency [2] > 92 µM | Potency [3] > 92 µM | Potency [4] > 92 µM | Potency [5] > 92 µM | Potency [6] > 92 µM | outcome [7] | outcome [9] | outcome [10] | outcome [11] | outcome [12] | outcome [13] | outcome [14] | outcome [15] | outcome [16] | outcome [17] | outcome [18] | outcome [19] | outcome [20] | outcome [21] | outcome [22] | outcome [23] | outcome [24] | outcome [25] | outcome [26] | outcome [27] | outcome [28] | outcome [29] | outcome [30] | outcome [31] | outcome [32] | outcome [33] | outcome [34] | outcome [35] | outcome [36] | outcome [37] | outcome [38] | outcome [39] | outcome [40] | outcome [41]
